# Screens as filed in PubChem BioAssay.
# An excerpt weighted towards active compounds, which were near 5.2% of everything screened.
# FBPA coupling cs: coupling enzyme interference in Giardia aldolase counter-screen. 290,000 compounds, 0.67% hits. activity change, negative = inhibition, % at 58.2 µM, hits read low. AID 2472. coupling enzyme system counterscreen, AmpLite Red fluorescence; in the data active = activity change below about -30%
#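 Counterscreen lacking aldolase: glyceraldehyde-3-phosphate coupling-enzyme reagent preincubated 10 min at RT with compound (at 57.5 uM final), then substrate/coupling system with AmpLite Red added; fluorescence read at 525/598 nm after 20 min RT.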
# Tau fibril FP: tau fibrillization inhibition (FP). AID 1468. Potency, µM (series often up to 57.7 µM), for inactives: at the highest dose activity, negative = inhibition, most hits filed as inhibitors. 280,000 compounds, 0.39% hits. K18 P301L tau heparin fibrillization, Alexa594 FP, 6 h. P10636; note: potency is the fitted concentration of half-maximal effect; nearly all actives have a fitted effect of over 55% in size
# Target sequence (P10636 561-689 P618L limits assumed): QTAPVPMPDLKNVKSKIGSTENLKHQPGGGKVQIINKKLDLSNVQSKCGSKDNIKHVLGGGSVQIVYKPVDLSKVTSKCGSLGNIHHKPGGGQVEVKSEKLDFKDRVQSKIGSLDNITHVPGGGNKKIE
#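 K18 P301L tau (15 uM unlabeled/0.24 uM Alexa 594-labeled, final) + compound + heparin 20 uM final; 100 mM NaOAc pH 7; 6 hr 37 C; ThT 30 uM final added, 1 hr RT; FP ex 555/em 632 nm.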
# Sfp PPTase inh: blocks B. subtilis Sfp PPTase activity | 310,000 compounds, 3.5% hits | AID 1490 | Biochemical Sfp PPTase activity, qHTS | Q9F4F7 | Potency, µM, for the others: largest response in the series, negative = inhibition, most hits filed as inhibitors;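 note: the enzyme is Sfp with the accession as filed and its product quenches rhodamine fluorescence; potency is the fitted concentration of half-maximal effect; 0% = enzyme reaction without inhibitor and -100% = no enzyme wells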
#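 After 15 min at room temperature with compound, 15 nM Sfp received 5 uM rhodamine-CoA plus 12.5 uM BHQ-2-ybbR (50 mM Hepes pH 7.6, 10 mM MgCl2). Rate came from the fluorescence difference over 30 min, ex 525/em 598 nm.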
# Tau fluor counter: counter-screen for tau fibril formation inhibitors | 280,000 compounds, 0.93% hits | tau K18 P301L Alexa594 fluorescence, heparin fibrillization | Potency, µM (doses to about 57.7 µM), without a hit: at the top dose activity change, negative = decrease; note: potency is the fitted concentration of half-maximal effect; nearly all actives have a fitted effect of over 55% in size
#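 Human K18 P301L tau (15 uM unlabeled plus 0.24 uM Alexa 594-labeled, final) in 100 mM sodium acetate pH 7 was mixed with compound and 20 uM heparin and incubated 6 hr at 37 C.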
# Tau ThT inhib: tau fibrillization inhibition (ThT binding). P10636. recombinant tau K18 P301L (four-repeat tau fragment), heparin-induced fibrillization, ThT fluorescence. Potency, µM (highest dose often 57.4 µM), for inactives: at the top dose activity, negative = inhibition, actives largely listed as inhibitors. 270,000 compounds, 2.1% hits; note: potency is the fitted concentration of half-maximal effect; nearly all actives have a fitted effect of over 55% in size
#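 In this qHTS, human K18 P301L tau is incubated with compound and heparin for 6 hr at 37 C, and Thioflavin T fluorescence then reports fibril load.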
# * hit, by the source's call; ? = inconclusive; nt = not tested or not shown; ! = not active in a repeat; [ ] = another dose, or the depositor's remark. Unless noted, calls come from the whole dose curve; as a rule, active = well fitted curve in the direction sought with a large enough effect; inconclusive = small, poorly fitted or top-dose-only effect, or another doubt; inactive = no such curve, though single readings can be large; an effect the other way counts as inactive or inconclusive. Unless noted, % is set by controls: 0 for no effect and ±100 for the full control effect.
SMILES,FBPA coupling cs,Tau fibril FP,Sfp PPTase inh,Tau fluor counter,Tau ThT inhib
CCOCCCNS(=O)(=O)c1ccc2c(c1)OCCO2,2,-5%,17%,16µM*[quencher],16µM*
Cc1cc2nc(-c3cccnc3SCC(=O)NC3CC3)[nH]c2cc1C,1,-4%,-4%,-7%,-6%
O=C(c1cccc(F)c1)N1CCC(c2c[nH]c3ccccc23)(c2c[nH]c3ccccc23)CC1,nt,-8%,nt,-24%,9%
COc1cccc2c1C(=O)CC(c1ccccc1)O2 (stereo not drawn),1,1%,-11%,-4%,-6%
CN(C)S(=O)(=O)NCCNC(=O)c1cc(OCC(F)(F)F)ccc1OCC(F)(F)F,3,-3%,10%,4%,1%
CN(C)CCCSc1ccccc1NC(=O)/C=C\c1ccccc1,-1,3%,0%,-7%,-3%
O=S(=O)(c1ccc(Br)s1)N1CCN(c2ccc(F)cc2)CC1,0,nt,50µM*,nt,nt
CCOC(=O)CCCc1ccc(/C(C)=N/NC(=S)NC)cc1,2,-3%,4%,-3%,nt
COc1ccc(NC(=O)C2=NN(C3CCS(=O)(=O)C3)C(=O)CC2)cn1 (stereo not drawn),-42*,2%,17%,-10%,-4%
Cc1ccc(N2NC(C)(c3cccs3)NC2=S)cc1 (stereo not drawn),0,-8%,71µM*,?,16µM*
O=[N+]([O-])c1ccc(-c2ccc(/C=N/Nc3nc(NCc4ccccc4)nc(N4CCOCC4)n3)o2)cc1,-1,?,13%,?,2.8µM*
Cc1cc(O)c(C(C)C)cc1NC(=O)Nc1cccc2ccccc12,0,18%,-15%,25µM*[quencher],?
O=C(NCc1ccco1)c1cccn2c(=O)c3cc4ccccc4cc3nc12,-31*,0%,?,-8%,2.8µM*
NC(C(=O)N[C@@H]1C(=O)N2C(C(=O)O)=C(Cl)CS[C@H]12)c1ccccc1 (stereo partly drawn),nt,?,nt,-15%,28µM*
O=C(O)c1cc(-c2cc(C(=O)O)c3ccccc3n2)nc2ccccc12,5,nt,4%,nt,nt
Cc1nc2ccc(NC(=S)NCCCO)cc2nc1C,-30*,?,56µM*,-24%,?
COC(=O)c1ccc2c(c1)N(Cc1ccccc1)C(=O)c1ccccc1S2(=O)=O,nt,-3%,nt,-23%,12%
CCOc1ccccc1Nc1nc(-c2sc(NC(=O)c3ccco3)nc2C)cs1,-1,7%,5%,?,?
CC(NC(=O)c1cccc(NC(=O)c2nsc3ccccc23)c1)c1ccccc1 (stereo not drawn),nt,-11%,nt,-29%,5%
COc1ccccc1CNc1ncnc2onc(-c3ccc(F)cc3)c12,nt,-10%,nt,-5%,3%
CC(=O)N=Cc1c(C)c(C#N)c(=O)n(C)c1O,-51*,-10%,?,-19%,?
CCOC(=O)C1=C(C)N(c2ccc(OC)cc2)C(=O)/C1=C\c1ccc(O)c(OCC)c1,-17,?,20µM*,?,25µM*
Nc1cccc2c1C(=O)N(CC(=O)NC13CC4CC(CC(C4)C1)C3)C2=O,2,-4%,18%,-6%,13%
CC(=O)N1N=C(c2c(-c3ccccc3)c3cc(Br)ccc3[nH]c2=O)CC1c1ccco1 (stereo not drawn),0,-7%,40µM*,-23%,?
O=C(O)c1ccc2c(c1)C(=O)N([C@H](Cc1ccc(-c3ccccc3)cc1)C(=O)O)C2=O,22,nt,16%,nt,nt
SMILES,FBPA coupling cs,Tau fibril FP,Sfp PPTase inh,Tau fluor counter,Tau ThT inhib
O=C(O)CCSc1ccc([N+](=O)[O-])cc1[N+](=O)[O-],1,-1%,45µM*,-19%,?
CC(=O)O[C@H]1C(=O)[C@@]2(C)C([C@H](OC(=O)c3ccccc3)[C@]3(O)C[C@H](OC(=O)[C@H](O)[C@@H](NC(=O)c4ccccc4)c4ccccc4)C(C)=C1C3(C)C)[C@]1(OC(C)=O)CO[C@@H]1C[C@@H]2O (stereo partly drawn),nt,-3%,45µM*,-22%,-14%
O=C(NCc1ccccc1Cl)c1ccc(CSc2nc3ccncc3[nH]2)cc1,2,-10%,17%,-15%,-4%
CCCCNC(=S)Nc1ccc(Oc2ccccc2)cc1,6,6%,50µM*,?,?
CCN(CC)CCN(C(=O)c1ccc2c(c1)CCCC2)c1nc2ccc(OC)cc2s1,-9,nt,79µM*,nt,nt
CCOc1ccc(NS(=O)(=O)c2ccc3c(c2)NC(=O)CCS3)cc1,nt,8%,nt,-3%,-1%
CC1=NN(c2ccccc2)C(=O)/C1=C\c1cc(C)n(-c2ccccc2)c1C,1,-4%,9%,-26%,7.9µM*
COC(=O)C1C2CC3c4[nH]c5cc(OC)ccc5c4CCN3CC2CC(OC(=O)c2cc(OC)c(OC)c(OC)c2)C1OC (stereo not drawn),-19,7%,-19%,?,?
O=c1c2c3c(sc2nc(NCCO)n1CCc1ccccc1)CCCCC3,-4,?,7%,14µM*[quencher],?
COc1ccc(NC(=O)c2c(NCc3ccc(N(C)C)cc3)sc3c2CCC3)cc1,nt,-13%,nt,?,16µM*
N#CCCn1c(=O)c(-c2ccc(Cl)cc2)nc2cnc(N3CCNCC3)nc21,3,nt,-19%,nt,nt
Oc1c(Br)cc(Br)cc1C=NCc1ccc(F)cc1,-18,?,-48%,-7%,20µM*
C#CCCCO/N=C1/C[C@@H](O)[C@@H](O)[C@@H]2[C@@H]3C(=O)N(C(C)(C)C)C(=O)[C@H]3CC[C@H]12,0,1%[11.6 µM],-9%,-2%[11.6 µM],-2%[11.5 µM]
Cc1ccc(Cn2c(=O)c3cccnc3n(CC(=O)Nc3cccc(C(F)(F)F)c3)c2=O)cc1,-2,18µM*!,?,-10%,13%
COc1cc([N+](=O)[O-])ccc1-c1ccc(/C=N\n2cnnc2)o1,-2,nt,-23%,nt,nt
COc1cc(NC(=O)c2ccco2)c(OC)cc1NC(=O)Nc1cccc(Cl)c1,0,9%,-11%,13µM*[quencher],?
Cn1cc(Br)c(C(=O)Nc2c(F)c(F)c(F)c(F)c2F)n1,0,0%,-7%,6%,-1%
O=C(Nc1ccc(Cl)c(Cl)c1)Nc1cc(S(=O)(=O)N2CCOCC2)ccc1N1CCCC1,-2,?,4%,7.9µM*[quencher],5%
COc1ccc(N=Nc2c(C)n[nH]c2C)cc1,3,nt,7%,nt,nt
Cc1nnc(NC(=O)CC(NC(=O)C(F)(F)F)c2ccccc2)s1 (stereo not drawn),0,-2%,-26%,-7%,-15%
CN(C)c1ccc(NC(=S)c2ccc3ccccc3n2)cc1,-3,nt,7.1µM*,nt,nt
CCCn1c2ccccc2c2cnn(CC(=O)N(Cc3ccccc3)C(C)C)c(=O)c21,nt,7%,nt,-2%,-11%
CS(=O)(=O)Nc1cccc(-c2ccc3ncnc(N4CCNCC4)c3c2)c1,-1,nt,17%,nt,nt
Cc1ccc(OCC(=O)Nc2cc(C(C)(C)C)on2)cc1C,nt,nt,45µM*,nt,nt
Cc1cc(=O)oc2c3c(ccc12)OCN(Cc1ccc(Cl)cc1)C3,nt,-9%,nt,-10%,-5%
O=C1C(Cl)=C(Nc2ccccc2)C(=O)c2ccccc21,-33*,?,1%,3.5µM*[quencher],3.2µM*
CC1=Nc2ccccc2/C1=C\c1nc(-c2ccc(C(F)(F)F)cc2)oc1O,-3,3%,29%,11µM*[quencher],13µM*
C=CCN1C(=O)/C(=C2/Sc3ccccc3N2CC)SC1=S,2,nt,6%,nt,nt
